Laboratory results taken from PubChem BioAssay AID1851 (National Center for Advancing Translational Sciences (NCATS), 2009).
Several values for one entry are separate records, joined by “and”; a condition that tells them apart may be missing. Identical values can stand only once. In all, about 16,000 compounds went through this assay and about 2,600 (16%) were called active. Another 20% or so got no clear call; they are omitted. The call rests on the fitted dose curve; in most records, active means well fitted curve in the direction sought with a large enough effect; inconclusive means small, poorly fitted or top-dose-only effect, or effect the other way; inactive means no such curve, though single readings can be large or run the other way. The list is a sample of the results.

target: Cytochrome P450 2D6 (Homo sapiens) (UniProt P10635); test: Cytochrome panel assay with activity outcomes; conditions: recombinant CYP, pro-luciferin dealkylation, luminescence, p450-cyp2d6; series mostly up to 57.1 µM; activity, negative = inhibition: at the top concentration
On the % scale 0 is the no-effect control and ±100 the full control effect.

Sequence of Cytochrome P450 2D6 (Homo sapiens) (P10635 whole entry, looked up): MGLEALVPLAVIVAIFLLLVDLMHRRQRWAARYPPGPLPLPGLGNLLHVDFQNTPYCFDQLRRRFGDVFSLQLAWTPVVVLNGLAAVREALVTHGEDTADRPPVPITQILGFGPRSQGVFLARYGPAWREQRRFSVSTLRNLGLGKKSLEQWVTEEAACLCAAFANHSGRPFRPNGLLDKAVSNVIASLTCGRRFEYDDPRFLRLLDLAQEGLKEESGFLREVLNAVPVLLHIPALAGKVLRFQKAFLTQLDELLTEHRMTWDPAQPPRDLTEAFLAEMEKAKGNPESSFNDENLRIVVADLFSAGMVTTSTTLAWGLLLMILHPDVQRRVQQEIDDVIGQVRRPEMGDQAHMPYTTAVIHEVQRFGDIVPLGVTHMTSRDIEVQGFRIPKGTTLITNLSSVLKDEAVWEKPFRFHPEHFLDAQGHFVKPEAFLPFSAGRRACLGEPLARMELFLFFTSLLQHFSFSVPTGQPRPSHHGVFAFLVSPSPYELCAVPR

| Structure (SMILES) | activity, negative = inhibition | AC50 |
| --- | --- | --- |
| COc1ccc2c3c([nH]c2c1)[C@@H]1C[C@@H]2[C@@H](C[C@H](O)[C@H](OC)[C@H]2C(=O)O)CN1CC3 | 3.02% [at 25.6 µM] (inactive) |  |
| CCCC/C=C/C(NC(=O)c1cccs1)c1ccccc1 (stereo unspecified) | 1.02% (inactive) |  |
| CC1(C)Cc2c(ccc3ccccc23)C(=O)N1 | 22.3% (inactive) |  |
| CCOc1ccc(OCC)c(-c2c(=O)n(OCc3ccc(C(C)(C)C)cc3)c3ccccc3[n+]2[O-])c1 | -0.869% (inactive) |  |
| COc1ncc2nc(-c3ccc(F)cc3)c(=O)n(Cc3ccc(F)cc3)c2n1 | 1.19% (inactive) |  |
| O=C(NNc1nc2ccccc2s1)C1CC1 | -14.5% (inactive) |  |
| c1ccc(-c2cccc(N3CC4(CCNCC4)C3)c2)cc1 |  | 20 µM (active) |
| COc1ccc(F)cc1S(=O)(=O)NC(Cc1ccccc1)C(N)=O (stereo unspecified) | -23% (inactive) |  |
| Cn1c(=O)c(-c2ccccc2)nc2cnc(Oc3ccccc3)nc21 | -7.05% (inactive) |  |
| COc1ccc(-c2nnc(-c3ccc(OCC(C)C)cc3)o2)cc1 | 6.93% (inactive) |  |
| N#C/C(=C\c1cc(Cl)cc(Cl)c1O)C(=O)NC1CCCCC1 | -19.5% (inactive) |  |
| CC(C)(C)N1C(=O)[C@H]2[C@H]3[C@H](O)[C@H](O)C/C(=N/NC(=O)OCc4ccccc4)[C@H]3CC[C@@H]2C1=O | 6.89% [at 11.4 µM] (inactive) |  |
| CC(NC(=O)c1ccc(Cn2cc([N+](=O)[O-])cn2)o1)c1ccccc1 (stereo unspecified) | -9.64% (inactive) |  |
| COCCN1C(=O)c2ccccc2C(C(=O)Nc2ccc3c(c2)OCCO3)C1c1ccc(F)cc1 (stereo unspecified) | -15.1% (inactive) |  |
| O[C@@](CCN1CCCCC1)(c1ccccc1)C1CCCCC1 |  | 5.01 µM (active) and 1.26 µM (active) |
| O=C(Oc1cccc(Br)c1)c1cccnc1 | 6.26% (inactive) |  |
| O=S(=O)(CC(O)COc1ccccc1Cl)c1ccccc1 (stereo unspecified) | -16.4% (inactive) |  |
| Oc1ccc(CNCc2ccccc2)c2cccnc12 |  | 1.58 µM (active) |
| COC(=O)c1ccc(C(NC(=O)c2ccccc2)[C@]2(C)C[C@H]2C2CCCCC2)cc1 (stereo partly specified) | 3.73% (inactive) |  |
| COc1ccc2[nH]cc(CCNc3ccnc(-c4cccc(NS(C)(=O)=O)c4)n3)c2c1 |  | 20 µM (active) |
| O=C1C2=C(Nc3cc([N+](=O)[O-])ccc3N2)O[C@@H]1c1ccc([C@H]2OC3=C(Nc4ccc([N+](=O)[O-])cc4N3)C2=O)cc1 | -7.54% [at 11.4 µM] (inactive) |  |
| O=C(Nc1cc(Sc2ccccn2)cc([N+](=O)[O-])c1)c1ccc(Cl)cc1 |  | 8.91 µM (active) |
| Cc1cccc(OC2(c3ccccc3)OC(=O)c3ccccc32)c1C (stereo unspecified) | -6.72% (inactive) |  |

| Structure (SMILES) | activity, negative = inhibition | AC50 |
| --- | --- | --- |
| CCOc1ccc2nc3cc(N=Nc4ccc(N)nc4N)ccc3c(N)c2c1 | -4.78% [at 11.4 µM] (inactive) |  |
| O=C(CSCc1cccc(Cl)c1)N/N=C/c1ccc(OCC(=O)N2CCCCC2)cc1 |  | 17.8 µM (active) |
| COc1ccccc1C(c1nnnn1C(C)(C)C)N1CCN(Cc2ccncc2)CC1 (stereo unspecified) |  | 2.82 µM (active) |
| CC(=O)c1ccc(N2CCC(c3cc(-c4ccc(Cl)cc4)n[nH]3)CC2)c([N+](=O)[O-])c1 | -10.3% (inactive) |  |
| CN1CCN(c2ncnc3ccc(-c4ccc5c(c4)OCO5)cc23)CC1 |  | 0.251 µM (active) |
| Cc1ccc(-n2c(SCC(=O)NCc3ccco3)nc3sc4c(c3c2=O)CC(C)(C)SC4)cc1 |  | 2.82 µM (active) |
| O=C(O)c1ccc(Sc2nnnn2-c2ccccc2)c([N+](=O)[O-])c1 | -11.6% (inactive) |  |
| O=c1c(-c2ccc(Cl)cc2)[n+]([O-])c2ccccc2n1OCc1ccccn1 | 14.8% (inactive) |  |
| CCOc1ccc(NC(=O)c2ccc(Br)o2)c([N+](=O)[O-])c1 | -3.66% (inactive) |  |
| N[C@@H](CSCc1ccc(I)cc1)C(=O)O | 3.9% [at 11.4 µM] (inactive) |  |
| CCc1ccc(C(=O)COC(=O)c2cccc(N3C(=O)c4c(C)nc5ccccc5c4C3=O)c2)cc1 | 0.173% (inactive) |  |
| NC1=C2NC=N[C@@H]2N(C/C=C\c2ccccc2)C=N1 | -12.6% [at 11.4 µM] (inactive) |  |
| COCC(=O)N1CCC2(CCCN(C(=O)Nc3cccc(F)c3)C2)CC1 | 1.9% (inactive) |  |
| COc1cc2c3cc1Oc1c(OC)c(OC)cc4c1[C@@H](Cc1ccc(O)c(c1)Oc1ccc(cc1)C[C@@H]3N(C)CC2)CN(C)C4 | 2.38% [at 11.4 µM] (inactive) |  |
| COC(=O)N1CCC2(CCCN(C(=O)Nc3ccc(OC)cc3)C2)CC1 | 2.1% (inactive) |  |
| CCOc1ccc(/C(O)=C2/C(=O)C(=O)N(CCOCCO)C2c2cccnc2)cc1 (stereo unspecified) | 0.201% (inactive) |  |
| Cc1noc(C)c1C(=O)N1CCC2(CCN(C(=O)NC(C)C)CC2)CC1 | 11.3% (inactive) |  |
| CC(NC(=O)CSc1nc(=O)cc(N)n1CCc1ccccc1)c1ccccc1 (stereo unspecified) | -5.67% (inactive) |  |
| CCCC(=O)NC(Nc1ccccc1F)C(Cl)(Cl)Cl (stereo unspecified) | -14.8% (inactive) |  |
| O=[N+]([O-])c1cccc(/C(=N/N=C/c2ccccc2Br)C23CN4CN(CN(C4)C2)C3)c1 | -6.29% (inactive) |  |
| Cc1ccc(-n2nc3ccc(NC(=O)c4ccc5c(c4)OCO5)cc3n2)cc1 | -18.2% (inactive) |  |
| CC1CC(C)CN(C/C=C/c2ccccc2[N+](=O)[O-])C1 (stereo unspecified) |  | 0.631 µM (active) |
| O=c1[nH]c2[nH]c(=S)[nH]c(=S)c2[nH]1 | -8.17% [at 11.4 µM] (inactive) |  |
